# A selection: hits, their analogues and other compounds. The true share with any hit is near 19%.
# HT1080-NT tox: qHTS for induction of synthetic lethality in tumor cells producing 2HG: qHTS for the HT-1080-NT fibrosarcoma cell line; HT-1080-NT fibrosarcoma viability, CellTiter-Glo ATP luminescence, 48 h; Potency, µM (highest dose often 46.1 µM), for inactives: top-dose activity, negative = less viability, hits mostly cytotoxic; 360,000 tested, 1.6% active; AID 686970, 2013;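 note: NT is the 2HG producing partner of a matched IDH1 knockdown line; potency is the fitted concentration of half-maximal effect; 0% = DMSO-treated cells and -100% = media-only wells without cells; nearly all actives have a fitted effect of over 55% in size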
#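 Viability by CellTiter-Glo luminescence after 48 h compound exposure at 37C of HT-1080-NT cells (750/well, RPMI, 5% FBS). % activity scaled between DMSO wells and medium-only wells, then curve-fitted and categorized by curve class.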
# HT1080 IDH1KD tx: qHTS for induction of synthetic lethality in tumor cells producing 2HG: qHTS for the HT-1080-IDH1KD cell line; HT-1080 IDH1 knockdown viability, ATP luminescence, 48 h; Potency, µM (series often up to 46.1 µM), for inactives: at the top dose activity, negative = toxicity, most hits filed as cytotoxic; 360,000 tested, 2% active; AID 686971, 2013;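 note: potency is the fitted concentration of half-maximal effect; 0% = DMSO wells and -100% = cell-free medium wells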
#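 Assay cells: HT-1080 with IDH1 knockdown, 750 per well, RPMI/5% FBS. Exposure: 48 h at 37 °C following 2 h pre-incubation. Read: CellTiter-Glo luminescence; fitted concentration-response, curve class assigned.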
# IL-1B inflam inh: qHTS for Inhibitors of Inflammasome Signaling: IL-1-beta AlphaLISA Primary Screen; THP-1 LPS/ATP IL-1B secretion, AlphaLISA, 16 h; active compounds read low; activity change, % at 57.5 µM; 360,000 tested, 4.7% active; in the data active = activity change below about -50%; inconclusive = mostly about -30% to -49%
#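 THP-1 cells pretreated 1 hr with compounds (up to 57.5 uM final), then stimulated with LPS (250 ng/mL final) plus ATP (1.25 mM final); secreted IL-1B measured by AlphaLISA after 16 hr, decreased signal indicating inhibition.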
# DT40 TDP1 CPT: qHTS for Inhibitors of human tyrosyl-DNA phosphodiesterase 1 (TDP1): qHTS in cells in presence of CPT. chicken DT40 Tdp1-/-;hTDP1 cells + 20 nM CPT, ATP luminescence, 48 h. Potency, µM (top dose mostly 46.2 µM), without a hit: at the highest dose activity change, negative = growth inhibition, usual class: inhibitors. 420,000 tested, 12% active; note: potency is the fitted concentration of half-maximal effect; nearly all actives have a fitted effect of over 55% in size
#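 Chicken DT40 Tdp1-/- cells complemented with human TDP1, 400 cells/well, exposed to compounds plus 20 nM camptothecin for at least 48 h at 37 C; viability read as ATP content by CellTiter-Glo luminescence.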
# TDP1 cell noCPT: qHTS for Inhibitors of human tyrosyl-DNA phosphodiesterase 1 (TDP1): qHTS in cells in absence of CPT; DT40 Tdp1-/- hTDP1 cells, no CPT, ATP luminescence, 48 h; Potency, µM (highest dose often 46.2 µM), without a hit: top-dose activity change, negative = growth inhibition, usual class: inhibitors; 420,000 tested, 15% active; AID 686978, 2013; note: potency is the fitted concentration of half-maximal effect; nearly all actives have a fitted effect of over 55% in size
#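 Chicken DT40 Tdp1-/- cells stably complemented with human TDP1 were seeded at 400 cells/well with DMSO in place of 20 nM camptothecin. After compound pinning, cells grew at least 48 hr at 37 °C; viability read by CellTiter-Glo luminescence.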
# Starred values were filed as active, the others as inactive; ? = inconclusive; . = no result shown; [ ] = dose if it differs, or a comment. Unless noted, calls come from the whole dose curve; as a rule, active = well fitted curve in the direction sought with a large enough effect; inconclusive = small, poorly fitted or top-dose-only effect, or another doubt; inactive = no such curve, though single readings can be large; an effect the other way counts as inactive or inconclusive. Unless noted, % is set by controls: 0 for no effect and ±100 for the full control effect.
SMILES,HT1080-NT tox,HT1080 IDH1KD tx,IL-1B inflam inh,DT40 TDP1 CPT,TDP1 cell noCPT
O=C(OCc1ccccc1)N1CCC2CC1c1cc(-c3ccccc3)ccc12 (configuration not stated),0%,5%,2,?,23µM*
COC(=O)c1c(C)oc(C)c1S(=O)(=O)Nc1ccccc1,0%,2%,1,-9%,-26%
O=C(NCc1csc(-c2cccs2)n1)Nc1cccc(Cl)c1,-26%,-8%,-1,5%,7%
COc1ccc(-c2cn3c(n2)sc2cc(C(=O)NCCCc4ccccc4)ccc23)cc1,.,.,.,-23%,-10%
Cc1cc(C)cc(CN2CCOc3ccc(CN4CCC(O)(c5cccnc5)CC4)cc3C2)c1,.,.,.,-2%[9.04 µM],?
CC(C)CC(NC(=O)C(CO)NC(=O)C1CCC(=O)N1)C(N)=O (configuration not stated),3%,-1%,-12,9%,7%
COc1ccc2oc(-c3ccccc3)c(C(=O)N3CCOCC3)c2c1,-6%,-1%[9.24 µM],-8,16µM*,13µM*
N#C/C(=C\c1ccc2c(c1)OCCO2)C(=O)Nc1ccc(C(=O)O)cc1,3%,8%,-14,-1%,10%
CCn1c(O)c(/C=C/C=C/C=Nc2ccccc2)sc1=S,-5%,3%,-7,?,26µM*
COc1ccc(N2CCN(S(=O)(=O)c3ccc4c(c3)CCCC4)CC2)c([N+](=O)[O-])c1,?,-28%,-62*,16µM*,23µM*
CN(CC(=O)Nc1ccc(Cl)c(C(F)(F)F)c1)C(=O)c1cc(=O)c2ccccc2o1,?,-13%,19,?,?
COC(=O)c1c(C)[nH]c(C(=O)/C=C/c2cccc(Cl)c2)c1C,12%,3%,-64*,?,?
Cc1nnsc1-c1nc2ccccc2n1C(CCc1ccccc1)c1nc2ccccc2[nH]1 (configuration not stated),-2%,-30%,-26,?,?
COc1ccc(NS(=O)(=O)c2ccc(N3CCCC3=O)cc2)cn1,15µM*,18µM*,34,4.6µM*,6.5µM*
CCn1c(Cc2ccccc2)nnc1SC(C)C(=O)NC1CC1 (configuration not stated),3%,-9%,10,-20%,-22%
N#CCSc1nc2sc3c(c2c(=O)n1C1CCCCC1)CCCC3,-7%,-7%,?,?,23µM*
CC(Oc1ccccc1)C(=O)NCC1Cc2cc(F)cc(-c3ccccn3)c2O1 (configuration not stated),.,.,.,10%[9.04 µM],-22%
CCCCn1c(CCNC(=O)c2ccco2)nc2ccccc21,0%,-7%,4,?,?
C[C@H](CO)N1C[C@H](C)[C@@H](CN(C)S(=O)(=O)c2ccc(Cl)cc2)Oc2ccc(NS(=O)(=O)c3ccccc3)cc2CC1=O,-22%,?,-27,10µM*,?
Cn1c2ccccc2c2c(=O)oc3ccccc3c21,2%,6%,0,?,?
Oc1c(CN2CCOCC2)cc(COCc2ccccc2)c2cccnc12,?,13µM*,19,4.6µM*,4.1µM*
Cc1ccc(Nc2c3c(nc4ccccc24)CCC3)cc1F,.,.,.,21µM*,16µM*
Cc1cc(N2CCN(C(=O)c3ccco3)CC2)n2ncnc2n1,22%,20%,-12,-4%,-7%
Cc1ccc(SCc2cc(=O)[nH]c(Nc3nc(C)c4ccccc4n3)n2)cc1,-19%,-13%,-7,12µM*,?
COc1cc(C(C)=O)ccc1OCCCN1CCC(Cc2ccccc2)CC1,?,?,-55*,?,?
SMILES,HT1080-NT tox,HT1080 IDH1KD tx,IL-1B inflam inh,DT40 TDP1 CPT,TDP1 cell noCPT
O=C(CN1CCN(C(C(=O)Nc2ccc(F)cc2)c2ccccc2)CC1)NC1CC1 (configuration not stated),-3%,2%,-9,-1%,3%
Cc1ccc(S(=O)(=O)/N=C(/Nc2ccc([N+](=O)[O-])cc2)c2ccccc2)cc1,-22%,-21%,12,2%,?
CC(C)(C)C1CCc2c(sc(NC(=O)CSc3ncn[nH]3)c2C#N)C1 (configuration not stated),11µM*,11µM*,?,?,?
O=C(NCCc1nnc2n1CCN(Cc1ccsc1)CC2)c1ccc(F)cc1,.,.,.,-1%,-7%
S=C(c1ccc(-c2ccccc2Cl)o1)N1CCCCC1,-3%,-6%,-10,?,16µM*
O=C(C1CC(=O)N(C2CCCC2)C1)N1CCN(c2ccccc2F)CC1 (configuration not stated),8%,-4%,0,-14%,-12%
Cc1c(Cl)cccc1NC(=O)c1cc(-c2ccccc2O)n[nH]1,?,?,-60*,?,?
NC(=S)N(c1ccccc1)c1ccccc1,8%,10%,23,6%,-6%
CCn1c(=O)c(CCC(=O)NCC2CCCO2)c(C)c2c(C)nn(-c3ccccc3)c21 (configuration not stated),-23%,-15%,-28,16µM*,?
Cc1cccc(-c2nc(S(=O)(=O)c3ccccc3)c(N3CCOCC3)o2)c1,-3%,-7%,35,-8%,-24%
COc1cccc(C(=O)NCCSc2c(-c3ccc(F)cc3)[nH]c3ccccc23)c1OC,.,.,.,16µM*,13µM*
O=C(NC(=S)NCCCN1CCOCC1)c1ccc([N+](=O)[O-])cc1,15%,-4%,46,2%,-20%
COC(=O)C1=NNC(C(=O)c2ccco2)C1c1ccc(OC)cc1 (configuration not stated),-7%,3%,17,-6%,-5%
C[C@H](CO)N1C[C@H](C)[C@H](CN(C)S(=O)(=O)c2ccc(-n3cccn3)cc2)OCc2cnnn2CCCC1=O,-3%,1%,-23,-8%,?
Cc1ccc(N(C)C(=O)c2ccc3c(Cl)c4c(nc3c2)CCC4)cc1C,-27%,?,-65*,?,?
Oc1c(Cl)cc(Cl)cc1C1=NNC(c2ccc(Cl)cc2)C1 (configuration not stated),1%,-20%,-3,-35%,?
O=c1c2ccccc2sn1-c1ccccc1F,-9%,?,-107*,2.6µM*,2.9µM*
CC1(C(=O)O)CCCN1C(=O)c1ccc(Cl)cc1Cl (configuration not stated),21%,?,3,?,4%
Cc1nn(-c2ccc(Cl)cc2Cl)c(=O)c2ccccc12,-13%,0%,3,-20%,-28%
CN(CC(=O)NCC1CCCO1)S(=O)(=O)c1ccc(Br)cc1 (configuration not stated),-2%,-1%,0,-1%,4%
CCN(CC)CC(O)CN1c2ccccc2Sc2ccccc21 (configuration not stated),-14%,0%,-68*,?,?
